# The supplement of paper PMC12645437, “Orthogonal IMiD-Degron Pairs Induce Selective Protein Degradation in Cells” (ACS Chemical Biology, 2025)
# In all, about 8,300 sequences were measured (“log2 fold change of degron read counts, EGFP-low vs EGFP+ sorted cells (limma voom), compound-induced degradation”: median about -1.1, highest 2% from about 3.2 on). The full list was thinned out, with the highest values kept by preference.
# T1: CRBN, Q96SW2
# T1 chain: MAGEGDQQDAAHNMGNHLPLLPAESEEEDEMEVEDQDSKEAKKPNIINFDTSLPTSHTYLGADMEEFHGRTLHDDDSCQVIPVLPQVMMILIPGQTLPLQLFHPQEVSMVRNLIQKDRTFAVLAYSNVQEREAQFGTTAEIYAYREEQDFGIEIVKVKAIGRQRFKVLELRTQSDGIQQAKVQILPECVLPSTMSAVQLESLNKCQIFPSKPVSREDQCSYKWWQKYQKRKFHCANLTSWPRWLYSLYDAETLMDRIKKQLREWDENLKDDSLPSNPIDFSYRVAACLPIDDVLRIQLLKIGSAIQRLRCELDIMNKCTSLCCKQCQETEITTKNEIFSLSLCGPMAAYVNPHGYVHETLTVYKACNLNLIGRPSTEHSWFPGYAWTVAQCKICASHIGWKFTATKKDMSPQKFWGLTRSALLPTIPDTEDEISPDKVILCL
# Target: T1, CRBN, Q96SW2
# Assay: log2 fold change of degron read counts, EGFP-low vs EGFP+ sorted cells (limma voom), compound-induced degradation; higher = more compound-induced degradation of the degron-EGFP fusion; degrons are variants of IKZF1/3 zinc finger 2; compound dose not given here
# Details: Jurkat, 18 h
# [1] = compound: compound 19 (5-tert-butyl-thalidomide)
# [2] = compound: compound 22 (5-morpholino-thalidomide)
# [3] = compound: compound 33 (diphenyl IMiD analogue)
# 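Further: pooled lentiviral library of zinc finger degron-EGFP fusions in mCherry-positive Jurkat cells, FACS-sorted after compound exposure, with degron abundance counted by next-generation sequencing.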
Sequence,log2 fold change of degron read counts [1],log2 fold change of degron read counts [2],log2 fold change of degron read counts [3],log2 fold change of degron read counts (compound: thalidomide)
"LTCNQCGFKCTQKGNLLRHIKL [46L_47T_49N_50Q_52G_53F_54K_55C_67L_, Q9UKT9]",-2.23,-1.85,-2.34,-1.79
"FVCPICGAIFTQKGNLLRHIKL [46F_47V_49P_50I_52G_53A_54I_55F_67L_, Q9UKT9]",-0.598,0.358,1.51,1.69
"FTCPICGRIFTQKGNLLRHIKL [46F_47T_49P_50I_52G_53R_54I_55F_67L_, Q9UKT9]",-1.75,-0.494,0.959,1.17
"FKCPICGAIFTQKGNLLRHIKL [46F_47K_49P_50I_52G_53A_54I_55F_67L_, Q9UKT9]",-2.31,-3.23,-3.09,-1.63
"FYCPICGAIFTQKGNLLRHIKL [46F_47Y_49P_50I_52G_53A_54I_55F_67L_, Q9UKT9]",2.75,2.82,1.86,0.386
"FSCPICGAIFTQKGNLLRHIKL [46F_47S_49P_50I_52G_53A_54I_55F_67L_, Q9UKT9]",1.58,1.34,2.26,0.935
"FSCPICGRIFTQKGNLLRHIKL [46F_47S_49P_50I_52G_53R_54I_55F_67L_, Q9UKT9]",-0.412,-0.447,1.06,0.174
"FGCPICGAIFTQKGNLLRHIKL [46F_47G_49P_50I_52G_53A_54I_55F_67L_, Q9UKT9]",3.81,2.51,2.55,0.986
"FGCPICGRIFTQKGNLLRHIKL [46F_47G_49P_50I_52G_53R_54I_55F_67L_, Q9UKT9]",3.47,1.77,0.585,-0.161
"FQCPICGAIFTQKGNLLRHIKL [46F_47Q_49P_50I_52G_53A_54I_55F_67L_, Q9UKT9]",-0.241,3.26,2.84,3.79
"FSCDVCGALFTQKGNLLRHIKL [46F_47S_49D_50V_52G_53A_54L_55F_67L_, Q9UKT9]",-1.17,-1.66,0.461,-2.2
"FECEQCGAGFTQKGNLLRHIKL [46F_47E_49E_50Q_52G_53A_54G_55F_67L_, Q9UKT9]",-1.66,-2.94,-1.37,-1.37
"FRCSVCGHNFTQKGNLLRHIKL [46F_47R_49S_50V_52G_53H_54N_55F_67L_, Q9UKT9]",-2.2,-2.6,-2.8,-2.89
"FICEICGHSFTQKGNLLRHIKL [46F_47I_49E_50I_52G_53H_54S_55F_67L_, Q9UKT9]",-3.27,-2.78,-2.2,-2.17
"FCCDICGAEFTQKGNLLRHIKL [46F_47C_49D_50I_52G_53A_54E_55F_67L_, Q9UKT9]",0.189,-0.292,-0.603,-0.702
"FTCNQCGHTFTQKGNLLRHIKL [46F_47T_49N_50Q_52G_53H_54T_55F_67L_, Q9UKT9]",-3.38,-3.31,-3.66,-2.92
"FMCDVCGAIFTQKGNLLRHIKL [46F_47M_49D_50V_52G_53A_54I_55F_67L_, Q9UKT9]",-2.28,-2.09,0.171,-1.7
"FLCNICGARFTQKGNLLRHIKL [46F_47L_49N_50I_52G_53A_54R_55F_67L_, Q9UKT9]",-1.1,-1.89,-0.701,0.842
"FTCNICGARFTQKGNLLRHIKL [46F_47T_49N_50I_52G_53A_54R_55F_67L_, Q9UKT9]",0.313,1.57,0.916,2.41

Sequence,log2 fold change of degron read counts [1],log2 fold change of degron read counts [2],log2 fold change of degron read counts [3],log2 fold change of degron read counts (compound: thalidomide)
"FWCNICGARFTQKGNLLRHIKL [46F_47W_49N_50I_52G_53A_54R_55F_67L_, Q9UKT9]",2.19,3.34,0.85,0.523
"FYCNICGARFTQKGNLLRHIKL [46F_47Y_49N_50I_52G_53A_54R_55F_67L_, Q9UKT9]",1.83,2.47,-0.345,-0.644
"FQCNICGARFTQKGNLLRHIKL [46F_47Q_49N_50I_52G_53A_54R_55F_67L_, Q9UKT9]",-0.916,0.973,0.399,3.26
"FNCNICGARFTQKGNLLRHIKL [46F_47N_49N_50I_52G_53A_54R_55F_67L_, Q9UKT9]",1.28,0.255,-1.05,-0.266
"LHCPICGFWCTQKGNLLRHIKL [46L_47H_49P_50I_52G_53F_54W_55C_67L_, Q9UKT9]",1.34,1.54,2.54,1.59
"FQCPICGHNFTQKGNLLRHIKL [46F_47Q_49P_50I_52G_53H_54N_55F_67L_, Q9UKT9]",-2.9,-1.92,-1.21,0.375
"LQCPICGFTCTQKGNLLRHIKL [46L_47Q_49P_50I_52G_53F_54T_55C_67L_, Q9UKT9]",1.75,2.59,2.54,3.66
"LTCPICGFTCTQKGNLLRHIKL [46L_47T_49P_50I_52G_53F_54T_55C_67L_, Q9UKT9]",1.57,3.31,2.65,3.44
"LLCPICGFTCTQKGNLLRHIKL [46L_47L_49P_50I_52G_53F_54T_55C_67L_, Q9UKT9]",0.147,0.286,1.38,2.64
"LHCPICGFTCTQKGNLLRHIKL [46L_47H_49P_50I_52G_53F_54T_55C_67L_, Q9UKT9]",2.75,2.97,2.8,2.34
"LICPICGFTCTQKGNLLRHIKL [46L_47I_49P_50I_52G_53F_54T_55C_67L_, Q9UKT9]",0.369,2.36,2.13,2.81
"LRCPICGFTCTQKGNLLRHIKL [46L_47R_49P_50I_52G_53F_54T_55C_67L_, Q9UKT9]",0.326,0.593,1.93,2.23
"LFCPICGFTCTQKGNLLRHIKL [46L_47F_49P_50I_52G_53F_54T_55C_67L_, Q9UKT9]",3.39,3.54,2.49,2.69
"LACPICGFTCTQKGNLLRHIKL [46L_47A_49P_50I_52G_53F_54T_55C_67L_, Q9UKT9]",3.68,3.23,2.51,2.61
"LVCPICGFTCTQKGNLLRHIKL [46L_47V_49P_50I_52G_53F_54T_55C_67L_, Q9UKT9]",1.27,2.61,2.22,3.21
"LKCPICGFTCTQKGNLLRHIKL [46L_47K_49P_50I_52G_53F_54T_55C_67L_, Q9UKT9]",-0.865,-1.65,-1.59,0.662
"LMCPICGFTCTQKGNLLRHIKL [46L_47M_49P_50I_52G_53F_54T_55C_67L_, Q9UKT9]",-0.0285,1.97,2.76,2.79
"LSCPICGFTCTQKGNLLRHIKL [46L_47S_49P_50I_52G_53F_54T_55C_67L_, Q9UKT9]",3.13,2.83,2.48,2.59
